For experiment [1], the target named is Aryl hydrocarbon receptor (Homo sapiens) (UniProt P35869). Description: ATG_Ahr_CIS: Attagene CIS-FACTORIAL HepG2 Assay for human Aryl Hydrocarbon Receptor (Ahr) (AID 2282930). The note with it: HepG2 AhR cis-factorial reporter transcription; actives raise or lower the signal. The method, boiled down: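 HepG2 cells transiently transfected with cis-element-driven multiplexed reporter units; endogenous AhR activity read as reporter mRNA 24 h after dosing, via RT-PCR, 6-FAM labelling, HpaI digestion and capillary electrophoresis. Bidirectional fit relative to DMSO.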

A short description of experiment [2]: ATG_AP_1_CIS: Attagene CIS-FACTORIAL HepG2 Assay for human Activator Protein 1 (AP-1) (AID 2282931). The note with it: HepG2 Attagene cis-factorial AP-1 reporter mRNA; actives raise or lower the signal. The method, boiled down:
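Transient MRTU transfection of HepG2 → 24 h chemical treatment → RNA isolation, RT-PCR, 6-FAM labelling, HpaI digest → capillary electrophoresis. Fit: bidirectional, DMSO negative control.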

Experiment [3] can be described thus: ATG_AP_2_CIS: Attagene CIS-FACTORIAL HepG2 Assay for human Activator Protein 2 (AP-2) (AID 2282932). As to conditions: HepG2 AP-2 cis-reporter, Attagene transcription factor profiling; actives raise or lower the signal. The method in brief: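 Multiplexed mRNA reporter assay in HepG2: cis-regulated units report endogenous factor activity after 24 h treatment. Fluorescence from capillary electrophoresis of RT-PCR products gives the signal, with DMSO as baseline.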

A short description of experiment [4]: ATG_BRE_CIS: Attagene CIS-FACTORIAL HepG2 Assay for human Bone Morphogenetic Protein (BMP) Response Element (BRE) (AID 2282933). As to conditions: HepG2 BMP response element reporter, Attagene transcription factor profiling; actives raise or lower the signal. The method in brief: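 Endogenous transcription factor activity read in transiently transfected HepG2 cells after 24 h chemical exposure. Bidirectional curve fitting against DMSO; readout is reporter transcript level by RT-PCR with capillary electrophoresis of labelled products.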

The target of experiment [5] is Retinoic acid receptor alpha (Homo sapiens) (UniProt P10276). Kind of experiment: ATG_DR5_RAR_CIS: Attagene CIS-FACTORIAL HepG2 Assay for human Retinoic Acid Receptor Alpha (RARE), DR5 submotif (AID 2282934).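 As to AC50: reporter responds to endogenous RAR alpha beta and gamma in HepG2 not RARA alone.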 The note with it: HepG2 Attagene cis-factorial RARE DR5 reporter, mRNA; actives raise or lower the signal. The method in brief: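 HepG2 cells transiently transfected with multiplexed reporter units; DR5 cis-element drives reporter through endogenous transcription factors. After 24 h dosing, reporter mRNA quantified by RT-PCR, fluorescent labeling, HpaI digestion and capillary electrophoresis; bidirectional fitting versus DMSO.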

Experiment [6] addresses Transcription factor E2F1 (Homo sapiens) (UniProt Q01094). Kind of experiment: ATG_E2F_CIS: Attagene CIS-FACTORIAL HepG2 Assay for human E2F Transcription Factor 1 (AID 2282935). As to conditions: HepG2 Attagene cis-reporter, E2F reporter RNA transcripts; actives raise or lower the signal. The method, boiled down: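 Measures reporter transcript levels via RT-PCR with capillary electrophoresis detection in HepG2 cells harboring cis-regulated reporter units; 24 h post-dose; bidirectional curve fitting with DMSO as baseline.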

Experiment [7] in a line: ATG_E_Box_CIS: Attagene CIS-FACTORIAL HepG2 Assay for human Enhancer Box (E-box) (AID 2282936). The note with it: HepG2 E-box cis-reporter transcription, actives raise or lower the signal. The method, boiled down: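 First, HepG2 cells receive multiple cis-regulated reporter constructs by transient transfection. Next, chemicals are applied for 24 h. Finally, reporter mRNA is quantified via RT-PCR and capillary electrophoresis, with DMSO as baseline.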

Experiment [8] is described as follows: ATG_M_61_CIS: Attagene CIS-FACTORIAL HepG2 Assay for M61 Transcription Factor (Internal Marker) (AID 2282937). The note with it: HepG2 Attagene CIS-FACTORIAL M61 internal marker reporter; actives raise or lower the signal. The method, boiled down: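 Human liver HepG2, transient MRTU transfection (cis promoter elements), 24 h compound. Total RNA → oligo(dT) RT → PCR → FAM label → HpaI → CE. Internal background marker; bidirectional fitting, DMSO = baseline.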

The nature of experiment [9]: ATG_EGR_CIS: Attagene CIS-FACTORIAL HepG2 Assay for human Early Growth Response 1 (EGR1) (AID 2282938). As to conditions: HepG2 Attagene CIS-FACTORIAL EGR reporter mRNA; actives raise or lower the signal. The method, boiled down: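 Transient transfection of human HepG2 with multiple cis-regulated reporter units, chemical exposure 24 h, total RNA isolated. Reverse transcription, PCR, fluorescent labelling and capillary electrophoresis quantify reporter transcripts; activity fitted bidirectionally against DMSO.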

The nature of experiment [10]: ATG_M_19_CIS: Attagene CIS-FACTORIAL HepG2 Assay for M19 Transcription Factor (Internal Marker) (AID 2282939). The note with it: HepG2 Attagene CIS-FACTORIAL M19 internal marker reporter; actives raise or lower the signal. The method, boiled down:
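Internal marker readout, fitted in both directions against DMSO, from HepG2 cells carrying transfected cis-element reporter constructs; RT-PCR and capillary electrophoresis of reporter mRNA after 24 h exposure.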

The results in this text go back to PubChem BioAssay (EPA / NIEHS).

SMILES strings stand for the structures. Where “and” joins values, the source holds several entries; their conditions need not be identical. Equal values may be shown once. A structure can be active in one record and inactive in another. Calls of active or inactive are those of the source. The calls were made as follows: active = hit-call score of the fitted dose curve at least 0.9, where 1 is the maximum; inactive = score below 0.9.

Retinoic acid receptor alpha (Homo sapiens), sequence (P10276 whole entry, looked up): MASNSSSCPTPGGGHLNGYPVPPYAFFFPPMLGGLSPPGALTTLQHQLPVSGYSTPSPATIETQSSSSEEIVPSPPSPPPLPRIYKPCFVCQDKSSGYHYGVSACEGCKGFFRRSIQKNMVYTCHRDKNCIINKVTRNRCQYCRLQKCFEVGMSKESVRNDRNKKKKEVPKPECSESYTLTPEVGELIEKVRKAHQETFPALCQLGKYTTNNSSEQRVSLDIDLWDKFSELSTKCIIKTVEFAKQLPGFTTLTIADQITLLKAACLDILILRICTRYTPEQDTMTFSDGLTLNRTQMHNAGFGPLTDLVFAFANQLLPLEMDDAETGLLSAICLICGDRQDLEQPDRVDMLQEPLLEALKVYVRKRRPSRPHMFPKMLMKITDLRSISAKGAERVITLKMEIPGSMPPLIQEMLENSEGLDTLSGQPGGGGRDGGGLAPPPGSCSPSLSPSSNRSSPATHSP
Aryl hydrocarbon receptor (Homo sapiens), sequence (P35869 whole entry, looked up): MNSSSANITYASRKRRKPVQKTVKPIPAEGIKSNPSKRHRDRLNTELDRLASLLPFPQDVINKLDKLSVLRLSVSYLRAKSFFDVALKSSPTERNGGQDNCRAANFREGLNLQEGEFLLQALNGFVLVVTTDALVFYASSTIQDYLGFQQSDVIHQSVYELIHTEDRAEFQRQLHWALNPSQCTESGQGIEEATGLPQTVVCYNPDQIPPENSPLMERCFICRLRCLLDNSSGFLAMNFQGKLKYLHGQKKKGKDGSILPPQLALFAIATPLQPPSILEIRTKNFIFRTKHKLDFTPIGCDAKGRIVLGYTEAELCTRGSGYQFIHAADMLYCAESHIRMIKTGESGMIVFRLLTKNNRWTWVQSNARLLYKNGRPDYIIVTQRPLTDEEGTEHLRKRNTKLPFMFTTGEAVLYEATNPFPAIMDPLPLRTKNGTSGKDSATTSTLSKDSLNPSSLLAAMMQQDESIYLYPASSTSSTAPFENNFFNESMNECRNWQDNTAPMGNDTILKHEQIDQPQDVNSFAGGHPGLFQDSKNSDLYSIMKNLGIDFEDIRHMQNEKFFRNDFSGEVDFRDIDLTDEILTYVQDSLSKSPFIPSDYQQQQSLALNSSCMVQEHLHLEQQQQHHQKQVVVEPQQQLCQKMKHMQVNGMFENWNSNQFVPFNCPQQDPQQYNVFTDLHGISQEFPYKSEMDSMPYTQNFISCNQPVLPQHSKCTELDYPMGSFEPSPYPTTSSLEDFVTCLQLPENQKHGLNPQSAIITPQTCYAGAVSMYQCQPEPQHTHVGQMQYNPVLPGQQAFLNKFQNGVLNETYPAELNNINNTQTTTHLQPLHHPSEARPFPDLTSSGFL
Transcription factor E2F1 (Homo sapiens), sequence (Q01094 whole entry, looked up): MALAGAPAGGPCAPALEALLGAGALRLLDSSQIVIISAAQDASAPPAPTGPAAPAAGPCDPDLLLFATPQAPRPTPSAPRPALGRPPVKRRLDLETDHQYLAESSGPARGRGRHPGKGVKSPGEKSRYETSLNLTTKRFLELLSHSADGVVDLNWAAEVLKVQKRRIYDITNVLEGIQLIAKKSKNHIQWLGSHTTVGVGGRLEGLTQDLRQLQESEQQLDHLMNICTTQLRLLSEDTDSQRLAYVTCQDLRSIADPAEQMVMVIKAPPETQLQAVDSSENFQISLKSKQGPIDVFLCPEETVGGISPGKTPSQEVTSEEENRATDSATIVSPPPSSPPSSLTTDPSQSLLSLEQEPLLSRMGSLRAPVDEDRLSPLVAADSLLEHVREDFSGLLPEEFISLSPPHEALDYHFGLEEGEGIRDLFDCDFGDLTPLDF

As for `COc1ccc(C=O)cc1OC`, the outcome in [1], in experiment [2], in experiment [3], in [4], in experiment [5] and in [6] was inactive. Moreover, the outcome in experiment [7], in experiment [8], in experiment [9] and in [10] was inactive.
For `C[C@]12CCC(=O)C[C@@H]1CC[C@@H]1[C@@H]2CC[C@]2(C)[C@@H](O)CC[C@@H]12`, the concentration at half-maximal activity (AC50) (commonly the concentration giving half of the maximal activity seen) was 23.1 µM (active) in [1]; 65.4 µM (active) and 87 µM (active) in experiment [4]; 24 µM (active) and 23.2 µM (active) and 13.8 µM (active) in [7]. Moreover, the call in experiment [1], in [2], in [3], in experiment [4], in [6] and in experiment [7] was inactive. The molecule was classed as inactive in experiment [8] and in experiment [10].
In the case of `O=Cc1cccc(Oc2ccccc2)c1`, the outcome in experiment [1], in experiment [2], in experiment [3], in [4], in experiment [5] and in [6] was inactive. The outcome in experiment [7], in experiment [8], in experiment [9] and in [10] was inactive.
For `N#CCc1ccc(Cl)cc1`, the result in experiment [1], in experiment [2], in experiment [3], in [4], in experiment [5] and in [6] was inactive. Further, the result in experiment [7], in experiment [8], in experiment [9] and in [10] was inactive.
As to `O=CC=O`, the outcome in experiment [1], in [2], in [3], in experiment [4], in [5] and in experiment [6] was inactive. In addition, the outcome in [7], in experiment [8], in experiment [9] and in [10] was inactive.
Turning to `O=C(Nc1ccc2[nH]ccc2c1)c1cc2cc(F)ccc2n1Cc1cccc(F)c1`, the molecule was called inactive in experiment [1], in [3], in experiment [4], in [5], in experiment [6] and in [8]. In addition, the AC50 in experiment [2] was 7.29 µM (active); in experiment [7], 19.2 µM (active); in [9], 11 µM (active); in experiment [10], 13.7 µM (active).
Consider `N#Cc1ccccn1`, for which the molecule was classed as inactive in [1], in experiment [2], in experiment [3], in experiment [4], in experiment [5] and in experiment [6]. For the same molecule, the result in [7], in experiment [8], in experiment [9] and in experiment [10] was inactive.
As for `C=CC#N`, the result in experiment [1], in experiment [2], in experiment [3], in [4], in [5] and in experiment [6] was inactive. For the same molecule, the result in experiment [7], in experiment [8], in experiment [9] and in experiment [10] was inactive.
For the molecule `O=C(O)C(F)(F)C(F)(F)C(F)(F)C(F)(F)C(F)(F)C(F)(F)C(F)(F)C(F)(F)C(F)(F)C(F)(F)F`, the result in [1], in [2], in experiment [4], in [5], in experiment [6] and in [7] was inactive. Also, the call in experiment [8] and in experiment [10] was inactive. Further, the concentration at half-maximal activity (AC50) in experiment [2] is 23.9 µM (active); in [5], 129 µM (active); in experiment [7] it was 54.5 µM (active); in [8], 76.2 µM (active); in [9], 24.7 µM (active) and 14.8 µM (active); in experiment [10], 138 µM (active).
Consider `N#CCCO`, for which the molecule was classed as inactive in experiment [1], in [2], in experiment [3], in experiment [4], in [5] and in experiment [6]. Further, the result in experiment [7], in experiment [8], in experiment [9] and in experiment [10] was inactive.
As for `Oc1ccc(-c2ccccc2)cc1`, the outcome in [1], in [2], in experiment [4], in experiment [6], in experiment [8] and in experiment [10] was inactive. Moreover, the half-maximal activity concentration (AC50) in experiment [3] is 26.8 µM (active); in [5] it was 154 µM (active); in experiment [7], 169 µM (active); in experiment [9], 68.5 µM (active).
Take `CCC(C)(C)c1ccc(O)c(C(C)(C)CC)c1`: the result in experiment [1], in experiment [3], in [4], in [6], in experiment [7] and in experiment [8] was inactive. Moreover, in experiment [10], the molecule was classed as inactive. For the same molecule, the values for the AC50 in [2] and in experiment [5] were 12.8 µM (active) and 5.73 µM (active), respectively.
In the case of `CCOP(=S)(OCC)SCSP(=S)(OCC)OCC`, the molecule was classed as inactive in experiment [1], in [2], in [3], in experiment [4], in experiment [5] and in experiment [6]. Besides, the result in [7], in experiment [8], in experiment [9] and in experiment [10] was inactive.
With `O=[N+]([O-])c1ccc(O)c([N+](=O)[O-])c1`, the molecule was called inactive in experiment [1], in experiment [2], in [3], in [4], in [5] and in experiment [6]. Moreover, the result in [7], in [8] and in experiment [10] was inactive.
On to `CCOP(=O)(CN(CCO)CCO)OCC`, for which the molecule was classed as inactive in experiment [1], in experiment [2], in experiment [3], in [4], in experiment [5] and in experiment [6]. In addition, the result in experiment [7], in experiment [8], in [9] and in experiment [10] was inactive.
In the case of `CC(C)OC(=O)Nc1ccccc1`, the molecule was called inactive in experiment [1], in [2], in [3], in [4], in experiment [5] and in experiment [6]. Further, the outcome in experiment [7], in experiment [8], in experiment [9] and in experiment [10] was inactive.
For the molecule `Cn1sc(Cl)cc1=O`, in experiment [1], the AC50 is 67.3 µM (active). Moreover, the molecule was classed as inactive in [2], in [3], in experiment [4], in experiment [5], in experiment [6] and in experiment [7]. Further, the call in [8], in experiment [9] and in experiment [10] was inactive.
Take `CC1(C)Cc2cccc(O)c2O1`: the molecule was called inactive in [1], in [2], in experiment [3], in [4], in experiment [5] and in [6]. For the same molecule, the outcome in [7], in experiment [8], in experiment [9] and in [10] was inactive.
With `CCCCCCCCSC(=O)Oc1cc(Cl)nnc1-c1ccccc1`, the result in [1], in experiment [3], in [4], in experiment [6], in [7] and in experiment [8] was inactive. Besides, the outcome in [9] and in experiment [10] was inactive. For the same molecule, the concentration at half-maximal activity (AC50) in experiment [2] was 122 µM (active); in experiment [5], 100 µM (active).
For the molecule `Oc1cccc2cccnc12`, the concentration at half-maximal activity (AC50) is 165 µM (active) in experiment [1], 24.8 µM (active) in [2], 69.2 µM (active) in [7] and 70.1 µM (active) in experiment [9]. Besides, the molecule was called inactive in experiment [1], in experiment [2], in [3], in experiment [4], in experiment [6] and in experiment [7]. Moreover, the call in experiment [8], in experiment [9] and in experiment [10] was inactive.
Consider `COc1cccc(C=O)c1`, for which the molecule was called inactive in experiment [1], in experiment [2], in experiment [3], in [4], in [5] and in experiment [6]. Also, the result in [7], in [8], in [9] and in experiment [10] was inactive.
Turning to `CC(=O)[O][Hg][c]1ccccc1`, the molecule was classed as inactive in experiment [1], in experiment [2], in experiment [3], in [4], in experiment [6] and in experiment [7]. In addition, the molecule was classed as inactive in [8] and in experiment [10]. Moreover, the results for the concentration at half-maximal activity (AC50) in experiment [5] and in [9] were 1.24 µM (active) and 4.73 µM (active), respectively.
Take `Clc1ccc(COC(Cn2ccnc2)c2ccc(Cl)cc2Cl)cc1` (stereo unspecified): the result in [1], in experiment [2], in experiment [3], in [4], in experiment [5] and in experiment [6] was inactive. Moreover, the outcome in experiment [7], in experiment [8], in experiment [9] and in [10] was inactive.
